Screens: PubChem, National Center for Advancing Translational Sciences (NCATS)
SMN2 splice enh – qHTS Assay for Enhancers of SMN2 Splice Variant Expression. HEK293 SMN2-luciferase splicing reporter, luminescence, 30-36 h. Potency, µM (top dose mostly 46.1 µM), without a hit: at the highest dose activity change, positive = activation, actives largely listed as activators. actives 2.8% (n = 210,000); note: % of control where 0% means no effect; nearly all actives have a fitted effect of over 55% in size
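HEK293 cells carry an SMN2 minigene-luciferase reporter in which exon 7 inclusion puts luciferase in frame. Cells were seeded at 2000 cells/well, attached for 10-12 hours, then exposed to compounds for 30-36 hours at 37C before ONE-Glo luminescence.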
NPC1 promoter act – qHTS Assay for NPC1 Promoter Activators. Huh7 NPC1 promoter luciferase reporter, 24 h. Potency, µM (top dose mostly 9.22 µM), for the others: at the highest dose activation, hits mostly activators. actives 2.4% (n = 320,000); note: % of control where 0% means no effect; nearly all actives have a fitted effect of over 60% in size
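Compounds in DMSO were transferred onto Huh7 NPC1-luciferase reporter cells pre-incubated 2 h; after 24 h at 37 °C, Amplite reagent was dispensed and luminescence recorded 10 min later.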
Rab9 prom act – qHTS Assay for Rab9 Promoter Activators | AID 485297, 2010 | Huh7 Rab9 promoter-luciferase reporter, luminescence, 24 h | actives 2.8% (n = 320,000) | Potency, µM (doses to about 9.22 µM), without a hit: at the highest dose activation, negative = inhibition, hits mostly activators; note: % of control where 0% means no effect; nearly all actives have a fitted effect of over 60% in size
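Steps: seed 1500 Huh7 Rab9-luc cells per well, rest 2 h at 37 °C; add compound in DMSO; incubate 24 h; add luciferase reagent, 10 min ambient; read luminescence.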
ELG1 genotoxic – qHTS screen for small molecules that induce genotoxicity in human embryonic kidney (HEK293T) cells expressing luciferase-tagged ELG1. HEK293T ELG1-luciferase reporter, luminescence, 16 h. Potency, µM (titrated, usually from 46 µM), for inactives: at the highest dose activity change, positive = activation, most hits filed as activators. actives 1.3% (n = 330,000). AID 504466, 2011; note: % of control where 0% means no effect; nearly all actives have a fitted effect of over 60% in size
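Step 1: seed 2,000 HEK293T ELG1-luciferase cells per well. Step 2: add compound or DMSO, incubate 16 hr at 37 °C. Step 3: ONE-Glo, 30 min at room temperature, read luminescence.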
uPA generation – qHTS for Inhibitors of Cell Surface uPA Generation; cell surface uPA generation assay, qHTS; Potency, µM (highest dose often 38.3 µM), for inactives: at the top dose activity change, negative = inhibition, actives largely listed as inhibitors; actives 0.31% (n = 330,000); active = well fitted inhibition curve with a large enough effect; inconclusive = small, poorly fitted or top-dose-only effect; inactive = no such curve, though single readings can be large or run the other way; tested in mouse RAW 264.7 cells; note: % is set by controls: 0 for no effect and ±100 for the full control effect; nearly all actives have a fitted effect of over 55% in size
FLuc counter – qHTS profiling assay for firefly luciferase inhibitor/activator using purifed enzyme and Km concentrations of substrates (counterscreen for miR-21 project) | purified FLuc, Km substrates, luminescence inhibition | Potency, µM (doses to about 57.5 µM), without a hit: at the top dose activity change, negative = inhibition, usual class: inhibitors | actives 6.9% (n = 360,000);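 note: plate controls were vehicle for no effect and reference inhibitor for full effect; nearly all actives have a fitted effect of over 55% in size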
Target sequence (P08659 whole entry, looked up): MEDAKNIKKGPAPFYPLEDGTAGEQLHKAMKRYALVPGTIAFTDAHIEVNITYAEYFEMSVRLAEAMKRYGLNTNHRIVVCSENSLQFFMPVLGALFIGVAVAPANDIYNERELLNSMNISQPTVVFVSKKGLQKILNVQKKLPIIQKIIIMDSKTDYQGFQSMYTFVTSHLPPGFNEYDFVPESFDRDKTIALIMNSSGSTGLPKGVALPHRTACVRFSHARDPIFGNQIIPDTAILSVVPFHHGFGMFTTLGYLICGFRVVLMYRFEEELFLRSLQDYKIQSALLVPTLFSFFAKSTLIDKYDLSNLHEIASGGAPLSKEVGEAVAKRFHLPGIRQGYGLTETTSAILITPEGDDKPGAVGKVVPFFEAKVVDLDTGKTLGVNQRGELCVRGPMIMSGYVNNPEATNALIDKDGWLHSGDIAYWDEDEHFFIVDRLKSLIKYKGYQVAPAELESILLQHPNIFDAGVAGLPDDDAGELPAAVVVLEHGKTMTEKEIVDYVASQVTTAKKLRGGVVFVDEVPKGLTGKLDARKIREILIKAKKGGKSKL
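Purified P. pyralis luciferase (10nM final) with 10uM D-luciferin and 10uM ATP (Km levels) in 50mM Tris acetate pH 7.5, 10mM Mg acetate, 0.01% Tween-20, 0.05% BSA; qHTS 6-point titration, ~60 µM downward; luminescence read.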
* hit, by the source's call; u = inconclusive; x = no result shown; [ ] = dose if it differs, or a comment. Rows were chosen to be rich in hits. Some 7.3% of all compounds tested hit in one or more screens of this group. Unless noted, calls come from the whole dose curve; as a rule, active = well fitted curve in the direction sought with a large enough effect; inconclusive = small, poorly fitted or top-dose-only effect, or another doubt; inactive = no such curve, though single readings can be large; an effect the other way counts as inactive or inconclusive. Potency is the fitted concentration of half-maximal effect.

SMILES	SMN2 splice enh	NPC1 promoter act	Rab9 prom act	ELG1 genotoxic	uPA generation	FLuc counter
O=C(Cc1ccccc1)NCc1ccc2c(c1)OCO2	11%	2.8µM*	u	15µM*	0%	7.6µM*
COCCCN=C1NN=C(c2cc(C)n(-c3ccccc3)c2C)CS1	-63%	u	1.3µM*	u	-2%	4.3µM*
Cn1cccc1C(=O)OCC(=O)NC(=O)NC1CCCCC1	24%	21%	25%	12%	22%	-19%
Cc1ccc(-c2nnn(C/C(N)=N/O)n2)cc1	x	-35%	-37%	u	8%	-14%
CCCN1Cc2cccc(C(=O)Nc3ccccc3F)c2C1=O	-6%	x	x	x	x	-3%
COc1ccc(Cl)cc1-c1nc(-c2ccncc2)no1	28µM*	29%	18%	u	2%	1%
COc1cc2ccccc2cc1C(=O)Nc1cc(-c2nc3ccccc3o2)ccc1C	-3%	x	x	x	x	-20%
COc1ccc(N2CC(C(=O)Nc3nc(-c4ccccc4)c(C(C)=O)s3)CC2=O)c(OC)c1 (centres undefined)	x	-2%	-8%	-5%	-2%	1%
Cc1cc(=O)[nH]c(N/N=C/c2ccc(F)cc2)n1	x	16%	23%	7%	5%	u
CCOc1ccc2nc(NC(=O)CN3CCN(c4ccccn4)CC3)sc2c1	-39%	x	x	x	1%	u
Fc1ccccc1/C=N/Nc1ncnc2nc[nH]c12	13µM*	29%	23%	21µM*	-26%	u
Cc1cc(C)cc(NC(=O)c2sc3nc4n(c(=O)c3c2C)N=C(c2ccc(F)cc2)CS4)c1	x	x	x	x	x	-1%
C/C(=N/NS(=O)(=O)c1ccc(C)cc1)P(=O)(O)O	-4%[9.22 µM]	x	x	x	x	x
CCSc1nnc(NC(=O)c2cccs2)s1	22%	u	u	-15%	x	19µM*
CCn1ccc2c(OCC(=O)Nc3ccc(C(C)=O)cc3)cccc2c1=O	x	x	x	x	x	-7%
COc1ccc(C(=S)NC2CCCCC2)cc1	x	8%	u	10%	15%	12µM*
Cc1ccc(-c2cc(-c3ccccc3[N+](=O)[O-])[nH]n2)c(O)c1	18µM*	u	3.5µM*	u	x	u
CCOc1ccccc1NC(=O)c1sc2nc3n(c(=O)c2c1C)CCCCC3	x	x	x	x	x	-6%
COc1ccc(-c2c[n+](CC(=O)OC3CC(C)CCC3C(C)C)c3n2CCC3)cc1 (centres undefined)	-78%	-36%	-25%	-17%	6.3µM*	5%
Cc1ccc(C)c(OCC(=O)Nc2cc(C(=O)O)cc(C(=O)O)c2)c1	x	-4%	-2%	1%	5%	1%
O=C(Nc1ccc(F)cc1)c1ccccc1F	7%	x	x	x	7%	21µM*
COc1ccc(/C=N/n2c(SC)nnc2-c2ccccc2)cc1C	-13%	x	x	x	-10%	-2%
CCOc1ccc(NC(=O)CN(c2ccc(OC)c(OC)c2)S(=O)(=O)c2ccc(C)cc2)cc1	x	-10%	8%	-2%	3%	-2%
Cc1nnnn1/C(=C\c1ccccc1)C(=O)OCC(=O)NC1CCCCC1	x	-10%	0%	-10%	7.9µM*	1%
COc1ccc(/C=N\Nc2ccccn2)c(OC)c1	x	u	u	u	-7%	3.4µM*
SMILES	SMN2 splice enh	NPC1 promoter act	Rab9 prom act	ELG1 genotoxic	uPA generation	FLuc counter
COc1cc(OC)cc(C(=O)Oc2c(Sc3ccccc3)c(C)nn2C(C)(C)C)c1	3%	x	x	x	x	-5%
COc1ccc(/C=N\NC(=O)c2cc3c(ccc4ccccc43)o2)cc1O	x	-2%	-1%	-9%	u	12µM*
O=S(=O)(Cc1cc(-c2ccc(Cl)cc2)no1)c1ccccc1	13µM*	u	3.5µM*	9.2µM*	4%	u
CCc1c(C)nc2[nH]nc(-c3ccccc3C)n2c1=O	20%	1%	0%	2%	-5%	u
CSc1ccccc1OCc1cc(C(=O)N(C)Cc2ccc3nsnc3c2)no1	x	0.63µM*	0.71µM*	3.3µM*	0%	u
COc1ccc2nc(NC(=O)c3cccnc3SC)sc2c1	u	u	u	u	-8%	5.4µM*
O=C(CCCOc1ccc(Cl)cc1)N1CCCCCC1	20%	12%	12%	16µM*	1%	-3%
CCNC(=S)NNC(=O)c1cc(-c2cccc(C)c2)nc2ccccc12	u	u	u	2%	x	0.34µM*
CC1CCC(NC(=O)C(=O)Nc2ccc3c(c2)OCO3)CC1 (centres undefined)	x	2µM*	0.71µM*	4.1µM*	-1%	7.6µM*
Nc1nnc(SCc2ccc(Cl)cc2)s1	19%	9%	17%	4%	0%	u
Cc1ccc(-c2cc(C(=O)NCc3cnn(C)c3)c3cc(Br)ccc3n2)cc1	-3%	4%	24%	u	2%	1.1µM*
COC(=O)c1cc(NC(=O)c2ccoc2C)cc(C(=O)OC)c1	10%	-4%	-5%	-3%	2%	1%
Cc1cc(C)cc(-n2ccnc2SCC(=O)Nc2ccc(C)c(Cl)c2)c1	x	x	x	x	x	-12%
COc1ccc(C(=O)CCC(=O)NC2=NCCS2)cc1	x	5%	2%	8%	10%	-6%
CC1CCC2(CC1)NC(=O)N(NC(=O)CCc1c[nH]c3ccccc13)C2=O (centres undefined)	x	1%	-3%	2%	-1%	2%
CCOc1ccc(Sc2cc(C(=O)NCCc3ccc(OC)c(OC)c3)c3ccccc3n2)cc1	x	x	x	x	x	-2%
CCOC(=O)C1CCN(S(=O)(=O)C(F)(F)c2nc3ccccc3s2)CC1	-5%	12%	25%	1%	u	27µM*
Nc1ccc2oc(-c3cccs3)nc2c1	x	3.2µM*	3.5µM*	9.2µM*	-6%	12µM*
COc1ccc(/C=C/C(=O)Nc2ccc3c(c2)CCC3)cc1OC	-36%	0%	13%	0%	-2%	19µM*
CC(=O)c1sc(NC(=O)c2cc(=O)c3ccccc3o2)nc1C	11µM*	2.5µM*	3.2µM*	u	u	7.6µM*
Cc1cc(=O)n(CC(=O)N2CCN(c3ccccc3F)CC2)c2c1c(C)nn2C	x	x	x	x	x	-2%
Oc1ccccc1-n1c(-c2ccccc2)ccc1-c1ccccc1	x	-2%	0%	-6%	u	-3%
CCCCn1c(CNC(=O)c2ccc(OC)cc2)nnc1SCC(=O)Nc1ccccc1	-4%	x	x	x	x	-7%
CCOc1ncccc1C(=O)OCC(=O)c1ccc(C)c(C)c1	u	u	u	9%	4%	11µM*
CC(=O)Nc1nc2ccc(C(=O)NC3CCCCC3)cc2s1	-3%	-1%	2%	0%	-4%	-17%
